Measurements published in PubChem BioAssay AID624255 (Broad Institute, 2012).
Out of some 77,000 compounds screened, about 4,600 (6%) were called active. Roughly 1% stayed inconclusive and do not appear here. The sample holds actives, similar compounds and a random draw of the others, so the mix is not that of the screen. Values without a mark were called inactive.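 The calls were made as follows: active = mean inhibition above about 93%, with at least 55% of replicates each passing it (limit read from the data, passing the limit was not always enough); inconclusive = only one of those two conditions holds; inactive = neither condition holds.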

Test: T. cruzi intracellular proliferation inhibitors, primary screen, cell-based, beta-gal Tulahuen parasites, NIH3T3 host, luminescence (AID 624255)
Conditions: T. cruzi beta-gal in NIH3T3, GalScreen luminescence, 90 h; at 8.34 µM; hits give high values
COc1ccc(NC(=O)N(C)C[C@@H]2OCCCC[C@@H](C)Oc3ccc(NC(=O)C4CCCCC4)cc3C(=O)N([C@@H](C)CO)C[C@@H]2C)cc1 gave an inhibition of 36.5%. With CCCC#Cc1ccc([C@@H]2[C@@H](C#N)N(C(=O)C3CCC3)[C@H]2CO)cc1 the inhibition was 92.4%. In the case of COc1ccc(CN(C)C[C@@H]2OCCCC[C@H](C)Oc3ccc(NS(=O)(=O)c4cccs4)cc3C(=O)N([C@H](C)CO)C[C@@H]2C)cc1, the inhibition was 44.9%. COc1ccc(S(=O)(=O)N(C)C[C@@H]2OCc3ccccc3-c3ccccc3C(=O)N([C@@H](C)CO)C[C@@H]2C)cc1 showed an inhibition of 28.9%. Molecule CN1c2ccc(-c3ccc(C#N)cc3)cc2[C@@H]2[C@@H](CCN2S(=O)(=O)c2cccc(F)c2)[C@@H]1CO has an inhibition of 72.5%. In the case of C[C@@H]1CN([C@H](C)CO)C(=O)c2cc(NC(=O)Nc3ccccc3)ccc2O[C@@H](C)CCCCO[C@H]1CN(C)Cc1ccc(C(F)(F)F)cc1, the inhibition was 73.3%. For C[C@H](CO)N1C[C@H](C)[C@H](CN(C)S(=O)(=O)c2cccc(F)c2)Oc2ncc(/C=C/c3ccccc3)cc2C1=O, the inhibition was 107% (active). In the case of COc1ccccc1NC(=O)N1CCCCN2[C@@H](CO)[C@@H](c3ccc(C#Cc4ccccc4)cc3)[C@@H]2C1, the inhibition was 94.4%. With C/C=C/c1ccc([C@H]2[C@H]3CN(S(=O)(=O)c4ccccc4)CCCCN3[C@H]2CO)cc1 the inhibition was 123% (active). COc1ccc(S(=O)(=O)N(C)C[C@@H]2Oc3c(NC(=O)NC(C)C)cccc3C(=O)N([C@@H](C)CO)C[C@@H]2C)cc1 showed an inhibition of 11.6%. In the case of CC=Cc1ccc2n(c1=O)C[C@@H]1[C@@H](CO)[C@H](C(=O)NCC3CC3)[C@H]2N1C(=O)c1ccccc1 (mixture of isomers), the inhibition was 35.2%. O=C(N[C@@H]1CC[C@H](CCn2cc(-c3ccccc3)nn2)O[C@H]1CO)c1cnccn1 showed an inhibition of 20.6%. For CCS(=O)(=O)Nc1ccc2c(c1)C(=O)N(C)[C@@H]1CC[C@@H](CC(=O)N3CCCCC3)O[C@H]1CO2, the inhibition was 54.2%. In the case of O=S(=O)(Cc1ccccc1)N1CCCCN2[C@@H](CO)[C@@H](c3ccc(-c4ccc(F)cc4)cc3)[C@@H]2C1, the inhibition was 98.2% (active). For CO[C@H]1CC[C@@H]2CCOc3c(C#N)cccc3C(=O)N(C)C[C@H](C)C(=O)N(C)C[C@H]1O2, the inhibition was 30.6%. With COc1ccccc1NC(=O)N1CCCCN2[C@H](C1)[C@H](c1ccc(-c3ccccc3)cc1)[C@@H]2CO the inhibition was 119% (active). For O=C(C[C@H]1C=C[C@H](NC(=O)Nc2ccccc2F)[C@@H](CO)O1)NCc1ccc(Cl)cc1, the inhibition was 27.5%. For C[C@H](CO)N1C[C@H](C)[C@@H](CN(C)C(=O)Nc2cc(F)ccc2F)Oc2cc(C#CC3CC3)ccc2S1(=O)=O, the inhibition was 114% (active). Molecule CN1CCN(C(=O)C[C@@H]2C=C[C@@H](NS(=O)(=O)c3cccc(F)c3)[C@@H](CO)O2)CC1 has an inhibition of -46.4%. Molecule C[C@@H]1CN([C@H](C)CO)C(=O)c2cccc(NC(=O)c3nc4ccccc4s3)c2O[C@H]1CN(C)S(=O)(=O)c1ccc(Cl)cc1 has an inhibition of 55.8%. C[C@@H]1CN([C@@H](C)CO)C(=O)c2cccc(NC(=O)c3cnccn3)c2O[C@H]1CN(C)Cc1ccc(-c2ccccc2)cc1 gave an inhibition of 98.7%. Work on CN(C)CC(=O)Nc1ccc2c(c1)[C@@H]1C[C@H](CC(=O)NCC3CC3)O[C@@H](CO)[C@@H]1O2 yielded an inhibition of -19.8%. Molecule C[C@@H]1CCCCO[C@H](CN(C)CC2CC2)[C@@H](C)CN([C@H](C)CO)C(=O)c2cc(NC(=O)Nc3ccc(F)cc3)ccc2O1 has an inhibition of 18.3%. In the case of C[C@@H]1CN([C@@H](C)CO)S(=O)(=O)c2ccc(C3=CCCCC3)cc2O[C@@H]1CN(C)Cc1cccc(C(=O)O)c1, the inhibition was 24%. Work on CCC(=O)N1[C@@H](CO)[C@@H]2c3ccccc3N(C(=O)c3ccccc3F)C[C@@H]21 yielded an inhibition of 6.74%. In the case of C[C@@H](O)C#Cc1ccc([C@@H]2[C@H](CO)N3CCCCN(S(=O)(=O)c4ccccc4)C[C@@H]23)cc1, the inhibition was 107% (active). CS(=O)(=O)Nc1ccc2c(c1)[C@H]1C[C@H](CC(=O)NCc3ccc(Oc4ccccc4)cc3)O[C@H](CO)[C@H]1O2 showed an inhibition of 3.92%. In the case of O=C(Nc1ccccc1F)N1CCCCN2[C@H](CO)[C@@H](c3ccc(-c4cccnc4)cc3)[C@H]2C1, the inhibition was 104% (active). C[C@@H]1CCCCO[C@@H](CN(C)C(=O)Nc2ccc(C(F)(F)F)cc2)[C@H](C)CN([C@H](C)CO)C(=O)c2cc(NC(=O)C3CCCCC3)ccc2O1 gave an inhibition of 82.6%. CCCC#Cc1ccc2c(c1)O[C@H](CN(C)C(=O)C1CCCCC1)[C@H](C)CN([C@H](C)CO)S2(=O)=O showed an inhibition of 68.4%. Molecule C[C@H](CO)N1C[C@H](C)[C@H](CN(C)CC2CC2)OCCCC[C@H](C)Oc2ccc(NS(=O)(=O)c3cccs3)cc2C1=O has an inhibition of 38%. With O=C(c1ccc(F)cc1)N1CCCCN2[C@H](C1)[C@@H](c1ccc(C#CC3(O)CCCC3)cc1)[C@@H]2CO the inhibition was 113% (active). CCCN1C[C@H](C)[C@@H](OC)CN(C)C(=O)c2cc(NS(=O)(=O)CC)ccc2OC[C@H]1C showed an inhibition of -88%. In the case of COc1cccc(S(=O)(=O)N2CCCCN3[C@H](C2)[C@H](c2ccc(C#CC(C)C)cc2)[C@@H]3CO)c1, the inhibition was 118% (active). C[C@H]1CN([C@@H](C)CO)C(=O)c2cc(C#CC(C)(C)O)cnc2O[C@H]1CN(C)C(=O)CC1CC1 gave an inhibition of -14.6%. For O=C(CC1CC1)N1[C@H](CO)[C@@H]2c3ccccc3N(S(=O)(=O)c3ccc(F)cc3)C[C@@H]21, the inhibition was 18.3%. With CNC(=O)C[C@H]1CC[C@H]2[C@@H](COc3ccc(NS(=O)(=O)c4ccc(F)cc4)cc3C(=O)N2C)O1 the inhibition was 17.2%. Molecule C[C@@H]1CN([C@H](C)CO)C(=O)c2cc(C3=CCCC3)cnc2O[C@@H]1CN(C)C(=O)Nc1ccc(F)cc1 has an inhibition of 15.9%. In the case of C[C@@H](O)C#Cc1ccc([C@H]2[C@@H](CO)N3CCCCN(S(=O)(=O)c4ccccc4)C[C@@H]23)cc1, the inhibition was 59.2%. For O=C(C1CCC1)N1C[C@@H]2[C@H](c3ccccc31)[C@H](CO)N2C(=O)c1ccccc1, the inhibition was 11.8%. For O=C(Nc1ccc2c(c1)[C@@H]1C[C@H](CC(=O)N3CCOCC3)O[C@@H](CO)[C@@H]1O2)c1ccc2c(c1)OCO2, the inhibition was 103% (active). For O=C(C[C@H]1CC[C@H]2[C@@H](COC[C@H](O)CN2Cc2ccncc2)O1)NCC1CC1, the inhibition was 8.17%. CCNC(=O)[C@H]1[C@H](CO)[C@H]2Cn3c(cccc3=O)[C@H]2N1C(=O)C1CCCC1 showed an inhibition of -9.09%. In the case of CO[C@H]1CN(C)C(=O)c2ccc(NC(C)=O)cc2OC[C@H](C)N(CC2CC2)C[C@@H]1C, the inhibition was 5.22%. O=C(C[C@H]1CC[C@H]2[C@@H](COC[C@H](O)CN2C(=O)c2ccccn2)O1)N1CCN(c2ccccc2)CC1 showed an inhibition of -3.75%. For C[C@@H]1CCCCO[C@@H](CN(C)Cc2ccc(C(=O)O)cc2)[C@H](C)CN([C@H](C)CO)C(=O)c2cc(NS(=O)(=O)c3cccs3)ccc2O1, the inhibition was -101%. Molecule C[C@@H]1CN([C@H](C)CO)C(=O)c2cc(C#CCN(C)C)cnc2O[C@H]1CN(C)C(=O)Cc1ccncc1 has an inhibition of 67.2%. With C[C@@H](O)C#Cc1ccc([C@@H]2[C@@H](CO)N3CCCCN(C(=O)c4ccc(F)cc4)C[C@@H]23)cc1 the inhibition was 26.5%. COCC#Cc1ccc2c(c1)O[C@@H](CN(C)C(C)=O)[C@H](C)CN([C@H](C)CO)S2(=O)=O gave an inhibition of -30.8%. O=C(C[C@@H]1CC[C@H]2[C@@H](COC[C@@H](O)CN2C(=O)c2ccc3c(c2)OCO3)O1)NC1CCCC1 gave an inhibition of 27%. In the case of C[C@H]1CN([C@@H](C)CO)C(=O)c2cc(NC(=O)C3CC3)ccc2O[C@@H]1CN(C)Cc1ccc(Oc2ccccc2)cc1, the inhibition was 66.9%. With C[C@H]1CCCCO[C@H](CN(C)Cc2ccccc2)[C@@H](C)CN([C@@H](C)CO)C(=O)c2cc(NC(=O)c3ccccc3)ccc2O1 the inhibition was 102% (active). Work on O=C(c1ccccc1)N1CC[C@H]2[C@H](CO)Nc3ccc(-c4ccc(F)cc4)cc3[C@H]21 yielded an inhibition of 59.1%. With N#C[C@@H]1[C@@H](c2ccc(-c3ccccc3F)cc2)[C@@H](CO)N1C(=O)C1CC1 the inhibition was 71.7%. In the case of O=C(C1CC1)N1CCCCN2[C@H](CO)[C@H](c3ccc(-c4cccc(F)c4)cc3)[C@H]2C1, the inhibition was 95.6% (active). Molecule COCC(=O)Nc1ccc2c(c1)C(=O)N(C)[C@H]1CC[C@H](CC(=O)Nc3ccccc3)O[C@H]1CO2 has an inhibition of 43.2%. Work on O=C(NCC1CC1)[C@H]1[C@H](CO)[C@H]2Cn3c(ccc(/C=C/c4ccccc4)c3=O)[C@@H]1N2C(=O)C1CCC1 yielded an inhibition of -126%. COc1ccc(NC(=O)Nc2ccc3c(c2)C(=O)N([C@H](C)CO)C[C@H](C)[C@@H](CN(C)Cc2ccc(C(=O)O)cc2)OCCCC[C@H](C)O3)cc1 gave an inhibition of 51%. COCC(=O)N(C)C[C@@H]1Oc2cc(C#CC3CC3)ccc2S(=O)(=O)N([C@H](C)CO)C[C@H]1C showed an inhibition of -43%. Molecule C[C@H](CO)N1C[C@H](C)[C@@H](CN(C)C(=O)c2ccncc2)Oc2ncc(-c3ccncc3)cc2C1=O has an inhibition of 4.66%. With COc1ccccc1C#Cc1ccc([C@H]2[C@H](CO)N3CCCCN(C(=O)C4CCC4)C[C@@H]23)cc1 the inhibition was 109% (active). CO[C@@H]1CN(C)C(=O)c2cc(NC(=O)Nc3cccc(F)c3)ccc2OC[C@H](C)N(C)C[C@@H]1C showed an inhibition of -11.1%. Work on O=S(=O)(NC[C@H]1[C@@H](c2ccccc2)[C@@H](CO)N1CC1CC1)c1ccccc1 yielded an inhibition of 10.3%. In the case of COc1ccccc1-c1cn(CC[C@H]2CC[C@H](NC(=O)C3CCOCC3)[C@@H](CO)O2)nn1, the inhibition was 7.67%. With O=C(C[C@H]1CC[C@@H]2[C@H](COC[C@H](O)CN2Cc2ccc(Oc3ccccc3)cc2)O1)N1CCN(c2ccccc2)CC1 the inhibition was 117% (active).
